The full ranking holds about 33,000 sequences; the median of “E-score (-0.5 to 0.5)” is about -0.0014, and the highest 2% start at about 0.25. This excerpt belongs to a sample that is enriched for the highest values.
Molecular target: T1, Cad1 (UniProt P24813)
T1 sequence: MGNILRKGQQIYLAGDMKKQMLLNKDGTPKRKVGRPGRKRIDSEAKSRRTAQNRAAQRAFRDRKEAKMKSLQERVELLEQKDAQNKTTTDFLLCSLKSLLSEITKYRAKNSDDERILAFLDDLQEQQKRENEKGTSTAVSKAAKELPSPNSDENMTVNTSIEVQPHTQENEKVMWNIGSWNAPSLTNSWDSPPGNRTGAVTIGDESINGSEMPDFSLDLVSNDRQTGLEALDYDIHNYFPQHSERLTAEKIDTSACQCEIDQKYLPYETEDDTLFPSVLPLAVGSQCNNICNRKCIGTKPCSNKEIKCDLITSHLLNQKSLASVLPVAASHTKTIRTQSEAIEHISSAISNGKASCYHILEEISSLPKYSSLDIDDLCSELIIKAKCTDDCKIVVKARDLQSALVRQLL
Test: PBM E-score (8-mer binding enrichment) (E-score (-0.5 to 0.5)); higher = stronger / more preferred TF binding
Conditions: protein concentration: 100 nM; construct: GST-full length
Method in brief: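 Detection of bound protein used fluorescent anti-GST, with scans normalised by masliner. The proteins were GST-tagged yeast transcription factors applied at about 100-200 nM to universal all-10-mer Agilent arrays made double-stranded by primer extension. Each ungapped eight-base word, pooled with its reverse complement, was scored with an E-score from the Universal PBM Analysis Suite.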

Sequence | PBM E-score
TGTATAAA | 0.028
CTCCGGAA | 0.00101
ATGGCCAT | 0.252
ACTGACCA | -0.105
AATAAGAG | 0.0662
TAAATTTA | 0.154
CCGCGCTC | 0.097
ACGATTGC | 0.213
GAATCCAA | -0.0184
GACAAGAA | 0.0396
ACAGTCCC | -0.188
CAACATAA | 0.255
ACACGAAT | 0.0874
CCTGACTA | 0.351
GTTAGCAA | 0.0595
CTGCTCAC | -0.0643
AAGTCGAC | 0.256
AAGTAATG | 0.0383
ATTACTCA | 0.325
CACAATTA | 0.00794
CTGTAATA | 0.143
ACAATTGG | -0.0197
CCAATTAG | 0.223
CACCGCCC | -0.0109
TCGACAAA | 0.195

Sequence | PBM E-score
ATCGATTC | 0.0832
AATTATTA | 0.249
GTAATCAC | 0.229
CTTAACAC | 0.127
ACTGCACT | 0.0895
ACATTATG | 0.0893
ATCTCGCC | -0.0589
GGAATTAC | 0.21
TAACGAAA | 0.26
GTTACTCA | 0.182
CATTAGAA | 0.11
ATGACATA | 0.267
AATAATTA | 0.336
TAACTTAA | 0.259
AGTCAGGC | 0.294
GACACAGC | 0.0664
AGTCAGGG | -0.148
TTCAAAAA | -0.0855
ATCTCGCG | 0.256
GGCGTCCC | -0.213
GTATATTA | 0.115
TACATATA | 0.252
CCGATTGA | 0.144
ATCGCGAA | 0.243
CATAACGG | -0.00107

Sequence | PBM E-score
CACCTAGA | -0.156
GCGGGCCC | -0.157
ACAGCTAT | -0.0503
AGTCGCGC | 0.212
AATCGACA | 0.304
CCAGCGTA | -0.0528
GTTGACTA | 0.0212
GGCACACC | -0.298
TATAATCA | 0.31
CCCGCGCC | -0.118
AATTAGGG | -0.172
GTTCGGAA | 0.174
ACCAAAAA | 0.278
ATCAGCAC | 0.0147
CCTAGTCA | -0.0765
AAAGGACA | -0.0819
TTACGCAA | 0.268
AGGGCACA | -0.116
CCCGCGGG | 0.0407
CTGGAATC | -0.0416
AATAGCGC | 0.269
CAACCGCG | 0.297
ACATCATA | 0.105
CAAGCACG | 0.152
CCTAATCG | 0.168

Sequence | PBM E-score
AGTACGCC | -0.293
AGCGCGAG | 0.0178
CTCGGGGA | -0.0482
ATGCGACC | 0.0488
AAGCGCTC | 0.0197
ACAGCATG | -0.053
ATTACTCG | 0.221
ACAAATCA | 0.279
CACTAAGC | 0.0972
CCAGAAGC | -0.248
ATTTCTCG | 0.332
CAATAACA | -0.0158
GTTAGTAA | 0.422
CACATATA | 0.0867
AATCCGAC | 0.00376
CCGGTAGC | -0.164
AGGCAGGG | -0.133
AAATTATG | 0.255
CTAAGCAG | -0.078
ACAGAACC | 0.0474
CATTTCGC | -0.15
CAAAGAGA | -0.113
AATCGCGT | 0.107
CACACAGC | 0.107
CAATTCGA | -0.0688

Sequence | PBM E-score
CATGCATC | 0.148
GCGTTAAC | 0.257
AATGGCCC | -0.158
CAATCCTA | -0.015
ATGCGCGC | 0.238
GATATTCA | 0.0631
CGGAGTAA | 0.109
ATGCGCAA | 0.107
AAGGCACA | -0.0665
CGCGCTAA | 0.256
CCCACACA | 0.00769
CTAAATTA | 0.2
TATTAAAA | 0.194
AAACTCAG | -0.00451
ATGCATCA | 0.308
AACGGGAC | -0.148
ACGGATCA | 0.215
AATTAGAT | 0.252
AGAGCTTC | -0.181
AGTATATC | 0.0175
ATTGTACA | 0.106
GTACGTGA | 0.0217
ACTCGCGG | 0.0242
AATGGTGC | -0.131
ATAGCCCA | 0.062

Sequence | PBM E-score
CCAAATAC | 0.013
GTTGCTTA | 0.261
ATTAATTC | 0.304
ACAACTAT | 0.0919
ATTAGTGG | 0.163
TCTAATCA | 0.181
GATATTCC | 0.0127
CAACATCG | 0.0708
ATATAGAA | 0.00309
AACGCCTG | 0.0294
CAAACACG | 0.126
ACCTCTTA | 0.153
ATTTATTA | 0.186
AGTGATTA | 0.287
TGATTACA | 0.275
ATTACGAG | 0.0536
TCGGGGAA | 0.0236
AGATGAAA | 0.02
AGGATAGA | -0.0415
CCCTAATC | -0.076
GGCTTCCC | -0.0469
GAGGTTCA | 0.0769
CCAGTCTC | -0.286
GACAAAGA | 0.276
CTTTCAGA | 0.0705

Sequence | PBM E-score
ACAGCTGT | 0.261
CGGAACAC | 0.235
AGCTCGAA | 0.151
CCTTATCG | 0.0678
GCATAAGA | 0.108
CCAAAGGG | -0.0732
AAACGGAA | 0.266
CCGCGAAA | 0.0147
AACTCCGT | 0.0805
ATATTAAC | 0.224
CAGCTGTC | 0.253
AGCTCCAG | -0.181
GATAATTA | 0.297
CATAACTC | -0.0187
CGTCAAAC | -0.0838
AAATAAAT | 0.314
AGATCAAT | -0.021
CCTACCGC | -0.0896
ACATTAAA | 0.11
ATTACAGG | 0.228
ATATACTA | 0.259
AAATAAAA | -0.0112
AATATCCG | 0.265
GCGCCCAA | 0.143
ATTAGAGC | 0.041

Sequence | PBM E-score
AGTTAGTC | -0.0819
TGCACTAA | 0.32
CCAGTCGG | -0.238
CTTACAAG | 0.0333
CGTGATTA | 0.303
AATCCGAA | -0.0355
AGTTTGTG | -0.0199
AAAATAAA | 0.128
TAACGATA | 0.261
GGAAAGAA | -0.177
GATCAAGC | -0.0801
CTTATTCA | 0.17
GATTGCAA | 0.117
AGTGTCTG | 0.15
CTAAGCTA | 0.135
ATTATGTC | 0.181
CCCCCTGA | -0.414
TAGCGCCA | 0.0297
ATTTCCGC | 0.123
TTCGACAA | 0.0549
GTCTAAGA | 0.151
GGGCAGTA | -0.0606
ACAGGCAA | 0.0554
ATCGTTAC | 0.0243
ACGGTACA | 0.0323

Sequence | PBM E-score
ATTATCGC | 0.282
TGACCACA | -0.0368
TAAAATAA | 0.164
GCGATTAA | 0.123
ACCATCAG | -0.00772
CTATCATA | 0.148
GATTACGA | 0.318
ATTAATGG | 0.239
GAAATTAA | 0.295
CATCAAGA | 0.0115
ATTTCCGG | 0.264
AATCTCAT | 0.0796
ATAGTGTA | 0.0723
GTTATTTA | 0.153
AGATTACT | 0.184
CGGGTGGA | -0.0447
GGTAAACA | 0.124
ACATAAGC | 0.107
CTACTTCA | -0.0482
